SARS 3CLpro inh = SARS-CoV 3CLpro protease inhibition; AID 1706; P0C6X7; inhibition, % at 6 µM; recombinant SARS-CoV 3CLpro, quenched FRET peptide cleavage; 290,000 tested, 0.14% active; in the data active = inhibition above about 12%
Mtb hypoxia inh = Mtb hypoxia fluorescent reporter inhibition; M. tuberculosis hypoxia-regulated fluorescent reporter, fluorescence; fluorescence inhibition, % (concentration not given with the values); 300,000 tested, 0.1% active; in the data active = fluorescence inhibition mostly above about 23%, no sharp cut-off; inactive = mostly below about 17%
PriA SSB inh = K. pneumoniae PriA-SSBct interaction inhibition | AlphaScreen SSBct-PriA binding, biotinylated peptide | inhibition, % at 33 µM | 430,000 tested, 0.6% active | AID 1272365; in the data active = inhibition mostly above about 37%, no sharp cut-off; inactive = mostly below about 20%;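 also: plate controls were negative control peptide for no effect and reference peptide for full effect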
CCHFV vOTU inh = blocks the CCHF virus ovarian tumor domain protease. CCHFV vOTU protease, Pep-AMC fluorescence. inhibition, % at 11.5 µM. 370,000 tested, 0.55% active; in the data active = inhibition above about 30%; also: 0% = vehicle wells with enzyme and 100% = no enzyme wells
VHR inh abs = DUSP3 (human) phosphatase inhibition | inhibition, % at 13.3 µM | 290,000 tested, 0.52% active | recombinant VHR phosphatase, pNPP absorbance | AID 1654 | P51452; in the data active = inhibition above about 50%
Target sequence (P51452 whole entry, looked up): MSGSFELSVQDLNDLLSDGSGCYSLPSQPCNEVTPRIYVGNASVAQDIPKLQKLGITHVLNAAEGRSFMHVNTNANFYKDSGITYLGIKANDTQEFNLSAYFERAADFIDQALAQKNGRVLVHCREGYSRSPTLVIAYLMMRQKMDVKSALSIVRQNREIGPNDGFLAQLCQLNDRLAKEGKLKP
Numbers without * were called inactive; i = inactive; nt = not tested or not shown; ! = not confirmed by another sample. Rows were chosen to be rich in hits. Some 1.3% of all compounds tested hit in one or more screens of this group.

SMILES	SARS 3CLpro inh	Mtb hypoxia inh	PriA SSB inh	CCHFV vOTU inh	VHR inh abs
O=C(NCCc1c[nH]c2ccccc12)c1csc(Nc2ccccc2)n1	nt	nt	28*	nt	nt
NC(=NOC(=O)N1CCOCC1)c1ccc(Br)cc1	nt	nt	-4	nt	nt
CCN(CC)c1ccc(NC(=O)c2ccc3c(c2)OCO3)cc1	-5	-3	24	5	54*
CCCn1c(=O)c(C(=O)NCCc2ccccc2)c(O)c2ccccc21	-2	1	-2	-1	54*
CC(C)(C)OC(=O)N1CCCC(C(=O)Nc2cccc(C(=O)NCCc3ccccc3)c2)C1 (stereo not given)	nt	nt	13	-3	nt
Cc1cccc(NC(=O)[C@@H]2CCCN2C(=O)OC(C)(C)C)c1	-3	0	-8	13	58*
CCOc1ccc(C(=O)/C=C/Nc2ccc(S(=O)(=O)Nc3cc(C)nc(C)n3)cc2)cc1	5	8	-1	-7	50*
O=C(COc1ccc(Cl)cc1)Nc1nc(-c2ccc(F)cc2)cs1	nt	nt	1	nt	nt
Cc1ccc(C(=O)N/C(=C\c2ccco2)C(=O)NCCCn2ccnc2)cc1C	2	-3	86*	1	4
O=C(NCCn1ncc2c(N3CCN(Cc4ccccc4)CC3)ncnc21)c1ccc2ccccc2c1	nt	nt	9	nt	nt
Nc1nc(-c2ccc(-c3ccccc3)cc2)cs1	4	-5	14	-1	-4
CCC(=O)NCCn1c(C)cc2ccccc21	-5	-9	-15	nt	2
CCc1nnc(NN=Cc2ccc(OC(C)=O)c(OC)c2)n1N	nt	7	1	nt	nt
CO[C@@](C)(CNC(=O)Nc1ccccc1Cl)c1ccccc1F	nt	nt	2	nt	nt
CC1Cc2cc(C(O)=C3C(=O)C(=O)N(CCCn4ccnc4)C3c3ccc(Br)cc3)ccc2O1 (stereo not given)	nt	nt	4	nt	nt
O=[N+]([O-])c1ccc(N2CCCCC2)cc1[N+](=O)[O-]	nt	nt	73*	nt	nt
CC(C)c1nc(-c2ccc(N3CCN(C(=O)Cc4cn(C)c5ccccc45)CC3)nc2)no1	nt	nt	61*	nt	nt
Cc1oc(-c2ccccc2F)nc1CS(=O)(=O)CC(=O)NCCCN1CCc2ccccc2C1	-3	nt	-6	7	25
O=C(NN=Cc1ccc(Br)s1)Nc1ccccc1	nt	-6	0	nt	nt
COc1ccc(NC(=O)c2ccc(N3C(=O)C4CC=C(Cl)CC4C3=O)cc2)cc1 (stereo not given)	2	-5	-13	-10	56*
CC(C)Nc1nc(NC(C)C)nc(N(C)N)n1	-1	0	65*	-3	5
COC(=O)COc1ccc(NC(=O)Cn2nc(-c3ccccc3)c3ccccc3c2=O)cc1	4	nt	-9	-1	7
NCCOc1ccc(-c2ccccn2)nn1	nt	nt	154*	nt	nt
CCCN1CCCc2cc(CCNS(=O)(=O)c3ccc(F)cc3C)ccc21	nt	nt	51*	nt	nt
COc1cccc(NC(=O)COC(=O)Cc2ccccc2[N+](=O)[O-])c1	4	12	4	5	39
SMILES	SARS 3CLpro inh	Mtb hypoxia inh	PriA SSB inh	CCHFV vOTU inh	VHR inh abs
O=C(CSc1nnc(-c2ccccc2Cl)o1)N1CCCC1	0	17	-5	7	56*
Cc1ccc(S(N)(=O)=O)cc1NC(=O)c1ccc2c3c(cccc13)CC2	-2	1	0	8	57*
Oc1ccc(Nc2ccnc3cc(Cl)ccc23)cc1	-2	nt	0	6	7
COc1ccc(CNC(=O)C2CCCN(c3nc4ccccc4o3)C2)c(OC)c1 (stereo not given)	0	12	-9	nt	53*
CC(=O)N(C)c1ccc(N=Nc2c(C)[nH]n(C(N)=S)c2=O)cc1	0	16	10	12	16
CC(C)C(=O)Nc1ccc(C(=O)NN=Cc2cc(Br)cc(Br)c2O)cc1	nt	nt	2	nt	nt
O=C(CSc1cccc2cccnc12)Nc1cc(C(=O)O)cc(C(=O)O)c1	5	12	75*	-23	35
O=C(NC[C@H](O)c1csc2ccccc12)c1cc(Br)cs1	nt	nt	-25	nt	nt
CC(=O)N(C)C1=C(O)c2ccccc2C(=O)C1=O	4	10	-9	10	30
CC1CCC/C(=N\NC(=O)COc2ccccc2Cl)C1 (stereo not given)	-2	nt	nt	-8	51*
O=C(COC(=O)c1ccccn1)NCc1cccc(Cl)c1	nt	2	-3	15	nt
CC(C)(Oc1ccc(Cl)cc1)C(=O)N1CCCSC[C@@H]1CN1CCOCC1	nt	nt	-21	nt	nt
CS(=O)(=O)N(CC(=O)N1CCCCC1)Cc1ccccc1	1	nt	59*	-4	-15
COc1cccc(CNC(=O)CSc2ncc(-c3ccc(F)cc3)o2)c1	nt	nt	-17	nt	nt
Cc1ccc2c(c1)cc(CN(Cc1ccc3c(c1)OCO3)C(=O)c1cnccn1)c1nnnn12	-10	1	-16	9	-15
COc1cc(CN2CCCCCC2)cc(Br)c1O	1	9	-2	4	55*
Cc1sc2ncn(CC(=O)NCCCN3CCC(C)CC3)c(=O)c2c1S(=O)(=O)N1CCC(C)CC1	-1	-1	-9	-4	60*
O=C(C1CC=CCC1)N(CCc1cccs1)Cc1ccco1 (stereo not given)	nt	nt	-3	nt	nt
COc1ccc(C(C(=O)NC2CCCCC2)N(C(=O)c2ccco2)c2ccccc2C(C)=O)cc1 (stereo not given)	8	7	-1	3	-5
COc1ccc(CN(C)CC2CCCN(CCc3ccc(F)cc3)C2)c(OC)c1OC (stereo not given)	-2	2	-2	-5	60*
C=CCOc1ccc(/C=N/NC(=O)CC#N)cc1OC	nt	nt	i	nt	nt
O=C(c1ccc(Cl)c(S(=O)(=O)NCc2ccccc2)c1)N1CCN(c2ccccn2)CC1	-3	7	5	nt	54*
Brc1ccc(OCc2nc(-c3ccccn3)n[nH]2)cc1	4	nt	86*	5	20
O=C(O)CCc1nnc(SCc2ccccc2Cl)[nH]c1=O	nt	nt	0	nt	nt
COc1ccc(CC(=O)Nc2ccc3c(c2)CCCN3C(=O)c2ccco2)cc1	nt	nt	9	nt	nt
SMILES	SARS 3CLpro inh	Mtb hypoxia inh	PriA SSB inh	CCHFV vOTU inh	VHR inh abs
Cc1ccc2[nH]c(-c3cccc(N)c3)cc2c1	-1	7	39*	2	15
Cc1cc(C)cc(C(=O)Nc2nnc(N=Cc3ccc(Br)s3)s2)c1	nt	nt	71*	nt	nt
O=C(/C=C/c1ccco1)NCCCS(=O)(=O)N1CCN(c2ccccn2)CC1	nt	nt	9	nt	nt
c1ccc(-c2csc(Nc3ncccn3)n2)nc1	nt	nt	70*	nt	nt
Cc1noc(C2CCCN2C(=O)NCCCc2ccccc2)n1 (stereo not given)	nt	nt	54*	nt	nt
CCCCCc1c(-c2ccc(OC)cc2)ncn1CCc1ccccc1OC	nt	nt	nt	20	nt
COc1cccc(CNC(=O)c2cnc3c(c(C)nn3-c3ccc(C)cc3)c2Cl)c1	nt	nt	-9	nt	nt
COc1ccccc1NS(=O)(=O)c1ccc(NN=C2CCCCC2)c([N+](=O)[O-])c1	5	0	62*	25	-2
O=C(Cn1nnc(-c2ccc(F)cc2)n1)Nc1cccc(S(=O)(=O)N2CCCC2)c1	nt	35*	7	7	nt
Cc1cccc(OC2CCN(C(=O)c3ccccc3Br)CC2)n1	nt	nt	-18	nt	nt

Assay outcomes: PubChem BioAssay, several laboratories
